Vaccinia Venus: vaccinia inhibition (Venus reporter). Vaccinia virus Venus reporter expression, fluorescence. Potency, µM (series often up to 36.5 µM), most hits filed as inhibitors. 0.46% of 330,000 active. AID 720580; calls by dose curve; tested in A549 cells; note: nearly all actives have a fitted effect of over 30% in size
HCV inh: inhibitors of hepatitis C virus infection. Potency, µM (titrated, usually from 41.8 µM), usual class: inhibitors. 3.4% of 340,000 active. Huh7.5.1 HCVcc-Cre infection, luciferase reporter, 44 h; active = well fitted inhibition curve with a large enough effect; inconclusive = small, poorly fitted or top-dose-only effect, or another doubt; inactive = no such curve, though single readings can be large or run the other way
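Reporter virus HCVcc-Cre (~0.5 moi) infects cells exposed to compound; seeding density 1,000 cells/well with 4 h settling beforehand. Luminescence, 15 sec read, taken 44 h post-infection following a 15 min RT substrate incubation.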
Marburg entry inh: inhibitors of Marburg virus binding or cell entry | AID 540276 | Marburg virus pseudotyped entry inhibition, cell reporter | Potency, µM (series often up to 37.8 µM), actives largely listed as inhibitors | 1.8% of 300,000 active; calls by dose curve; tested in HEK293 cells
VACV mCherry inh: vaccinia inhibition (mCherry reporter); AID 720579; Vaccinia virus mCherry reporter infection, fluorescence; 0.63% of 310,000 active; Potency, µM (doses to about 36.5 µM), most hits filed as inhibitors; calls by dose curve; tested in A549 cells; note: nearly all actives have a fitted effect of over 35% in size
Lassa entry inh: inhibitors of Lassa virus binding or cell entry; Lassa virus pseudotype entry inhibition, cell reporter; Potency, µM (titrated, usually from 37.9 µM), usual class: inhibitors; 1.2% of 300,000 active; AID 540256; calls by dose curve; tested in HEK293 cells; note: nearly all actives have a fitted effect of over 50% in size
HCMV antiviral: blocks human cytomegalovirus replication. 4.5% of 410,000 active. HFF cells, HCMV-luciferase reporter, 72 h; stronger effect = lower value. AID 1259415. activity change, negative = inhibition, % at 57.5 µM; in the data active = activity change below about -60%; inconclusive = no clear call, values can overlap the other calls; inactive = above about -39%
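Compounds were evaluated in HFFs infected with an HCMV luciferase reporter virus (MOI 1 PFU/cell). Luciferase in lysates collected 72 h post infection served as the replication measure.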
Of the large screens only hits and unclear results are named; the others gave an inactive call. Hits are enriched below; roughly 7.8% of the tested compounds scored in any of these assays.

Cc1nnc(SCC(=O)N2CCC(c3noc4ccc(F)cc34)CC2)s1	HCMV antiviral -70 (no result: Vaccinia Venus, VACV mCherry inh)
O=C(Cc1c(Cl)cccc1Cl)OCC(=O)N1CCc2ccccc2C1	HCMV antiviral -101
FC(F)(F)c1ccccc1Cc1c(-c2ccco2)nc2ccc(Cl)cn12	HCMV antiviral -109.9 (no result: HCV inh, Marburg entry inh, Lassa entry inh)
O=C(N/N=C/c1cc(Br)cc(Cl)c1O)c1ccc2c(c1)OCO2	Vaccinia Venus inconclusive, HCV inh 13µM, Marburg entry inh inconclusive, VACV mCherry inh inconclusive, Lassa entry inh inconclusive
COc1ccc(/C=C/c2nc(C#N)c(NCCc3ccccc3)o2)cc1OC	none (no result: HCV inh)
COc1ccc(C(C#N)=Cc2ccc(OC)c(OC)c2)cc1	none (no result: HCV inh, Marburg entry inh, Lassa entry inh)
Cn1nc(C(F)(F)F)c2cc(C(=O)Nc3ccc(F)cc3)sc21	HCV inh inconclusive
CCOC(=O)CNC(c1ccccc1)c1cc(Br)ccc1NC(=O)c1ccc(Cl)cc1 (centres undefined)	Lassa entry inh inconclusive (no result: HCV inh, Marburg entry inh)
Cc1ccc(S(=O)(=O)N2CCCCC2)cc1NC(=O)c1cncc(Br)c1	Marburg entry inh inconclusive, Lassa entry inh inconclusive
Cn1c(=O)c2c(nc(NCCNC(=O)c3ccco3)n2Cc2ccc(Cl)cc2Cl)n(C)c1=O	Lassa entry inh inconclusive, HCMV antiviral -73.8
COc1ccc(C)cc1NC(=O)Cn1c(=O)ccc2cc(S(=O)(=O)N3CCC(C)CC3)ccc21	HCMV antiviral -114 (no result: HCV inh, Marburg entry inh)
COc1ccc(CNC(=O)C2=CC(c3ccc(OC)c(OC)c3)=NS(=O)(=O)N2C)cc1	Marburg entry inh inconclusive
O=C(Nc1cccc(-c2nnc(-c3ccccc3)o2)c1)C1CC1	HCV inh 14µM, Marburg entry inh inconclusive, HCMV antiviral inconclusive
Cc1cccc(C)c1OCC(=O)Nc1nonc1-c1ccc(Br)cc1	Lassa entry inh inconclusive (no result: HCV inh)
COc1ccccc1C(=O)N1c2ccccc2C(C)(c2ccc(Cl)cc2)CC1(C)C (centres undefined)	Lassa entry inh inconclusive, HCMV antiviral -71.8 (no result: HCV inh, Marburg entry inh)
O=C(N/N=C/c1cc(Br)cc(Br)c1O)c1cccc(N2CCCC2=O)c1	HCV inh inconclusive, Marburg entry inh inconclusive, Lassa entry inh inconclusive, HCMV antiviral -99
COc1ccc(-c2nc3ccccc3c(=O)n2NC(=O)c2cccnc2Cl)cc1OC	HCMV antiviral inconclusive
O=C(CCc1ccccc1)NNC(=O)c1ccccc1C(=O)O	Lassa entry inh 4.6µM
Cc1cc(NC(=O)CSCC(=O)Nc2ccccc2N2CCCCC2)no1	Marburg entry inh inconclusive, Lassa entry inh inconclusive
COc1ccc2cc(Br)ccc2c1CC(=O)NC(C)C	Marburg entry inh inconclusive, HCMV antiviral inconclusive
CCOc1ccc(CCNC(=O)Cn2c(-c3nonc3N)nc3ccccc32)cc1OCC	HCV inh 14.1µM
OC1(c2ccc3c(c2)CN(Cc2ccccn2)CCO3)CCN(c2ccccc2F)CC1	none (no result: HCV inh, Marburg entry inh, Lassa entry inh, HCMV antiviral)
O=C(Nc1ccc2nc(SCC(=O)N3CCc4ccccc43)sc2c1)c1ccc(F)cc1	Vaccinia Venus inconclusive, VACV mCherry inh inconclusive, HCMV antiviral -63 (no result: HCV inh)
O=C(COc1ccc(F)cc1Cl)Nc1ccc(N2CCOCC2)cc1N1CCOCC1	HCV inh 22.4µM, Marburg entry inh inconclusive
COc1ccc(/C=C(\C#N)C(=O)NCCc2ccccc2)cc1OCc1ccccc1	HCV inh inconclusive, Marburg entry inh 11.2µM, Lassa entry inh inconclusive
CN(NC(=O)C(C)(C)C)c1nc(-c2ccccc2)nnc1C(F)(F)F	HCMV antiviral -63
CC1(C)Cc2c(sc(NC(=O)COc3ccccc3)c2C#N)C(C)(C)N1	HCV inh 13µM
O=C(Nc1cccc(-c2nnc(-c3ccco3)o2)c1)c1ccccc1	Marburg entry inh inconclusive
O=C(CSCc1cccc(Br)c1)N=Nc1c(O)[nH]c2ccccc12	HCV inh inconclusive, Lassa entry inh inconclusive (no result: Vaccinia Venus, VACV mCherry inh)
NCCCNc1nc(N)c([N+](=O)[O-])c(NC2CCCCC2)n1	Vaccinia Venus 3.16µM, HCV inh 12.6µM, VACV mCherry inh inconclusive, HCMV antiviral -97.5 (no result: Marburg entry inh, Lassa entry inh)
COc1cc(C(=O)NC(c2ccccc2)c2ccccc2)cc(Cl)c1OC	none
CCCc1c(-c2cccc(F)c2)ncn1Cc1ccccc1OC	none (no result: HCV inh, Marburg entry inh, Lassa entry inh)
CCOc1ccccc1NC(=O)Cn1c(=O)n(-c2ccc(C)cc2)c(=O)c2c1cnn2C	none (no result: HCV inh)
O=C(COc1ccc(F)cc1)NC1CC(=O)N(c2ccc3c(c2)OCCO3)C1 (centres undefined)	HCMV antiviral -108 (no result: HCV inh, Marburg entry inh)

Assay outcomes (PubChem)
